From PubChem BioAssay (Tox21)
Inconclusive results are not listed. The source made the active and inactive calls. The call rests on the fitted dose curve; in most records, active means well fitted curve in the direction sought with a large enough effect in the repeat runs; inconclusive means weak or mixed curves; inactive means no such curve, though single readings can be large; an effect the other way counts as inactive or inconclusive. Non-standard residues stand in square brackets, D forms with d. Residues, ends and D or L forms follow the SMILES beside them. *: point of attachment. Sta = CC(C)C[C@H](N)[C@@H](O)CC(=O)O; Isovaleryl = CC(C)CC(=O)*

Tests used:
[1] = molecular target: Nuclear receptor subfamily 1 group I member 2 (Homo sapiens) (UniProt O75469); experiment: CYP3A4 induction through human pregnane X receptor (PXR) by small molecules, qHTS assay (AID 1346984); further: nearly all actives have a fitted effect of over 40% in size
Outline: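 Steps: seed DPX-2 cells, 5 hr at 37C; pin-transfer compounds; 24 hr at 37C; add Luciferin-IPA (3uM final), 3 hr at 37C; add One-Glo, 30 min RT; read luminescence.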

[2] = molecular target: Nuclear receptor subfamily 1 group I member 2 (Homo sapiens) (UniProt O75469); experiment: Human pregnane X receptor (PXR) activation by small molecules, qHTS assay (AID 1346985); further: nearly all actives have a fitted effect of over 40% in size
Outline: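 DPX-2 cells (HepG2 co-transfected with a PXR response element and a CYP3A4-promoter luciferase construct) were seeded at 2,000 per well, rested 5 hr at 37C, then exposed to DMSO-dissolved compounds for 24 hr. Activation was read as luciferase luminescence.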

[3] = molecular target: Cytochrome P450 2D6 (Homo sapiens) (UniProt P10635); experiment: Cytochrome P450 Family 2 Subfamily D Member 6 (CYP2D6) small molecule antagonists: luciferase reporter qHTS assay (AID 1671196); further: series mostly up to about 120 µM; nearly all actives have a fitted effect of over 50% in size
Cytochrome P450 2D6 (Homo sapiens), sequence (P10635 whole entry, looked up): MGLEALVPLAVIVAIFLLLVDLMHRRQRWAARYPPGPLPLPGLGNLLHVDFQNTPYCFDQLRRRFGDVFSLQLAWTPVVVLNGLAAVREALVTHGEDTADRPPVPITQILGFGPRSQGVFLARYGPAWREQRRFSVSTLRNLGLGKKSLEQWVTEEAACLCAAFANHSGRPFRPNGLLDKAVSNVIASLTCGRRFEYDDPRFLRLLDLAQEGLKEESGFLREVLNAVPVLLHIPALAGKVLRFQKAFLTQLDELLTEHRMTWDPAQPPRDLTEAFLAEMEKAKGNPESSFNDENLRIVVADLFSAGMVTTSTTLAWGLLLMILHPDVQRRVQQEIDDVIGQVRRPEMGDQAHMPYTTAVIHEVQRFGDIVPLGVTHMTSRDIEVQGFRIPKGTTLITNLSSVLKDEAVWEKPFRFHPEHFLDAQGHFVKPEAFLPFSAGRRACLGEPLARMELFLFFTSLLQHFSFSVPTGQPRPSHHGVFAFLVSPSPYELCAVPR
Outline: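 P450-Glo format: CYP2D6 converts a proluciferin substrate to luciferin in an NADPH-driven reaction lasting 1 h at room temperature. Light output, proportional to CYP2D6 activity, reflects interference by test chemicals.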

[4] = molecular target: Cytochrome P450 2C19 (Homo sapiens) (UniProt P33261); experiment: Cytochrome P450 Family 2 Subfamily C Member 19 (CYP2C19) small molecule antagonists: luciferase reporter qHTS assay (AID 1671197); further: nearly all actives have a fitted effect of over 65% in size; further: potency means the concentration at half of the fitted maximal effect; on activity change, negative = inhibition: series mostly up to about 120 µM
Cytochrome P450 2C19 (Homo sapiens), sequence (P33261 whole entry, looked up): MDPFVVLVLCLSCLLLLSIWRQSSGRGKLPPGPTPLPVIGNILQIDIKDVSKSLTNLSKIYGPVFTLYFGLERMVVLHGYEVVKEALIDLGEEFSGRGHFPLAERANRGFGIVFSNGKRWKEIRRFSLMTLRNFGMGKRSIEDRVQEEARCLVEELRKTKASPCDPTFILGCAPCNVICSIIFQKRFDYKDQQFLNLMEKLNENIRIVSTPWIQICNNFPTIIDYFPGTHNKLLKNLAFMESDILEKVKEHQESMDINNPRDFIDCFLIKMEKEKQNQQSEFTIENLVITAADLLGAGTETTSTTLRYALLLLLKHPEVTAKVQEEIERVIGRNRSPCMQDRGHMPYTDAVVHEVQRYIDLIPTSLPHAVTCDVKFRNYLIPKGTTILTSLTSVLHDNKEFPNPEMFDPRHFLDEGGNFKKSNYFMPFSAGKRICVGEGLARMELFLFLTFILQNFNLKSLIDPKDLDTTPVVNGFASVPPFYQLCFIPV
Outline: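 CYP2C19 P450-Glo, 1536-well qHTS. Cpd + enzyme/proluciferin substrate 10 min RT; + NADPH regen, 37C 1 h; stop with luciferin detection reagent, 20 min RT, luminescence (RLU). Pos ctrl ketoconazole.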

[5] = molecular target: Cytochrome P450 2C9 (Homo sapiens) (UniProt P11712); experiment: Cytochrome P450 Family 2 Subfamily C Member 9 (CYP2C9) small molecule antagonists: luciferase reporter qHTS assay (AID 1671198); further: nearly all actives have a fitted effect of over 50% in size; further: potency means the concentration at half of the fitted maximal effect; on activity change, negative = inhibition: series mostly up to about 120 µM
Cytochrome P450 2C9 (Homo sapiens), sequence (P11712 whole entry, looked up): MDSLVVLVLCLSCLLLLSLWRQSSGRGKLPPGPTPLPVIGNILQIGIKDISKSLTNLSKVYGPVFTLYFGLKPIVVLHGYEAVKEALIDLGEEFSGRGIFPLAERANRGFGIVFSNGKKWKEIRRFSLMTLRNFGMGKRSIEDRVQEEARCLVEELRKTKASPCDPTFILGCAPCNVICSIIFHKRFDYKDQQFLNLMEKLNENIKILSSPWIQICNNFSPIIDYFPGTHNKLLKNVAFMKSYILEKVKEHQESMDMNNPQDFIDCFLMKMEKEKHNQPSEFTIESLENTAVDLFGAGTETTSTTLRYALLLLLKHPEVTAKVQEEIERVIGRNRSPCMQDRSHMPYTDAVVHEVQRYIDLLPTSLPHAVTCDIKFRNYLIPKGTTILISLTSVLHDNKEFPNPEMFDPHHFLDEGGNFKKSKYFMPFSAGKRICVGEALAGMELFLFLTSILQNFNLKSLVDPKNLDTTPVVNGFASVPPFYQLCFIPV
Outline: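 P450-Glo proluciferin substrate with CYP2C9 enzyme; 10 min RT preincubation, then NADPH regeneration 1 h at 37C; luciferin detection reagent 20 min RT, luminescence in relative luminescence units.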

[6] = molecular target: Cytochrome P450 1A2 (Homo sapiens) (UniProt P05177); experiment: Cytochrome P450 Family 1 Subfamily A Member 2 (CYP1A2) small molecule antagonists: luciferase reporter qHTS assay (AID 1671199); further: nearly all actives have a fitted effect of over 50% in size; further: potency means the concentration at half of the fitted maximal effect; on activity change, negative = inhibition: series mostly up to about 120 µM
Cytochrome P450 1A2 (Homo sapiens), sequence (P05177 whole entry, looked up): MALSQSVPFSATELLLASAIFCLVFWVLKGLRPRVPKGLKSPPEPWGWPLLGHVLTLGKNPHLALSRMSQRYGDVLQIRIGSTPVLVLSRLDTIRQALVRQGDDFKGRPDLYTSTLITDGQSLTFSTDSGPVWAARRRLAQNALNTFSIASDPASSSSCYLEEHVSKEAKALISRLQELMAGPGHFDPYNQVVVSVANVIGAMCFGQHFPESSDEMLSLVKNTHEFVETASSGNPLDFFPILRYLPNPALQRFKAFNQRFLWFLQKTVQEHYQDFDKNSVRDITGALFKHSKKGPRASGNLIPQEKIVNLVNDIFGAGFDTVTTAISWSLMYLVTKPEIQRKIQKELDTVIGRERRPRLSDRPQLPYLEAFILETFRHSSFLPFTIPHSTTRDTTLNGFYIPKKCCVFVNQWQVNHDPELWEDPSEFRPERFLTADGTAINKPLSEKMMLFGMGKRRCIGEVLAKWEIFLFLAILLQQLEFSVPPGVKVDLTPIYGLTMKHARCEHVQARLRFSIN
Outline: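 Inhibition of CYP1A2 conversion of proluciferin to luciferin, detected by luminescence. Reaction run 1 h at room temperature with NADPH regeneration after brief compound preincubation.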

[7] = molecular target: Voltage-gated inwardly rectifying potassium channel KCNH2 (Homo sapiens) (UniProt Q12809); experiment: Human Ether-a-go-go-Related Gene (hERG) channel small molecule antagonists: fluorescence cell-based qHTS assay (AID 1671200); further: series mostly up to about 77 µM; nearly all actives have a fitted effect of over 50% in size
Voltage-gated inwardly rectifying potassium channel KCNH2 (Homo sapiens), sequence (Q12809 whole entry, looked up): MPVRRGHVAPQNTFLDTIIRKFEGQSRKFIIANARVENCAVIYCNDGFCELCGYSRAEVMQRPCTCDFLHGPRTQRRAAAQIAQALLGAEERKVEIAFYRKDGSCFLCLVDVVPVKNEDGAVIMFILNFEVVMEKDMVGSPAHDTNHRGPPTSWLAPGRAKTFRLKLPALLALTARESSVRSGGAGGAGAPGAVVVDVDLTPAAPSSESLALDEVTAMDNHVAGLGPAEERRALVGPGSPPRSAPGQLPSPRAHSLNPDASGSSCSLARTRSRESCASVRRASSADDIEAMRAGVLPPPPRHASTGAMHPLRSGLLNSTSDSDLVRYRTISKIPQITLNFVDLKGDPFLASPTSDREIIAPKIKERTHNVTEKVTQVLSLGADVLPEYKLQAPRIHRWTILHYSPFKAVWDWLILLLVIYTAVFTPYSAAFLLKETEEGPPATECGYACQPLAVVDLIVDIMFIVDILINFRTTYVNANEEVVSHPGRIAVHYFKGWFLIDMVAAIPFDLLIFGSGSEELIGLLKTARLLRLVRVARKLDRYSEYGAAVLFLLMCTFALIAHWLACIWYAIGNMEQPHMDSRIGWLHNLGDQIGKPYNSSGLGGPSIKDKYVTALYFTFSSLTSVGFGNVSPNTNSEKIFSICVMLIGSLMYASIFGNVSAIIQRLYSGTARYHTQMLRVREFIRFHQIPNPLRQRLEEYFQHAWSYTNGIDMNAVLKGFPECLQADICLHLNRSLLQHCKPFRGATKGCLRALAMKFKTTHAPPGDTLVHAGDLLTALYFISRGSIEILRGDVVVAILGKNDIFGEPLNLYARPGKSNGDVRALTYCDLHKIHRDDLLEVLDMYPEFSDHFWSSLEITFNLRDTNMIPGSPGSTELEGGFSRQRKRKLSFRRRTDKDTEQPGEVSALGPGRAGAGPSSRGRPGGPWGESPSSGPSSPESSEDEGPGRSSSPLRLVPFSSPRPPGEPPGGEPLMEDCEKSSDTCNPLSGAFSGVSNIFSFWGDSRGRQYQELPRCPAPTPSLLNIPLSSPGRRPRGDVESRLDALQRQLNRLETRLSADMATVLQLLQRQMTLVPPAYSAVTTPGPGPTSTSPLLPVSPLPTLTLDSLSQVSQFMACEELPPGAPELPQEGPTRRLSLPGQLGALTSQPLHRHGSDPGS
Outline: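 Thallium flux as potassium surrogate: FluxOR II dye loaded 1 h at room temperature into hERG-expressing U2OS cells, then stimulus buffer added after 10 min. Kinetic 480 nm excitation/540 nm emission read, 2 min.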

[8] = molecular target: Cytochrome P450 3A4 (Homo sapiens) (UniProt P08684); experiment: Cytochrome P450 Family 3 Subfamily A Member 4 (CYP3A4) small molecule antagonists: luciferase reporter qHTS assay (AID 1671201)
Cytochrome P450 3A4 (Homo sapiens), sequence (P08684 whole entry, looked up): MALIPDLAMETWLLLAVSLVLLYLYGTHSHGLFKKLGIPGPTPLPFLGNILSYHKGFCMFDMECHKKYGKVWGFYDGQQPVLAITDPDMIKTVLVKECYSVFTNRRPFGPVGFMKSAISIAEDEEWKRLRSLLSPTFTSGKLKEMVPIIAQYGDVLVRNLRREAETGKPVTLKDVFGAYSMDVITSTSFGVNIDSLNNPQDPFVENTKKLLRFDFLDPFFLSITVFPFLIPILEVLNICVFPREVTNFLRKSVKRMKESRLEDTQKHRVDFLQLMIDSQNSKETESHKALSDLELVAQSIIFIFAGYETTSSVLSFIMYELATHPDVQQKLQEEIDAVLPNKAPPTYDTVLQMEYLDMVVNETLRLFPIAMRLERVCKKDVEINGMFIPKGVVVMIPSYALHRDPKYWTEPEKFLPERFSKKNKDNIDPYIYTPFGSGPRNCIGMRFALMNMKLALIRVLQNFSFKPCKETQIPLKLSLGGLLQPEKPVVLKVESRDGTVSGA
Outline: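 Recombinant human CYP3A4 converts a proluciferin substrate to luciferin over 1 h at room temperature after NADPH regeneration solution is added (compound preincubated 10 min); detection reagent stops reaction, luminescence read 20 min later as relative units.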

[9] = molecular target: Nuclear receptor subfamily 1 group I member 2 (Rattus norvegicus) (UniProt Q9R1A7); experiment: Rat pregnane X receptor (rPXR) activation by small molecules, qHTS assay (AID 1346983); settings: rPXR luciferase reporter cells, One-Glo luminescence, 24 h; max activation: active compounds read high; further: nearly all actives have a fitted effect of over 20% in size
Nuclear receptor subfamily 1 group I member 2 (Rattus norvegicus), sequence (Q9R1A7 whole entry, looked up): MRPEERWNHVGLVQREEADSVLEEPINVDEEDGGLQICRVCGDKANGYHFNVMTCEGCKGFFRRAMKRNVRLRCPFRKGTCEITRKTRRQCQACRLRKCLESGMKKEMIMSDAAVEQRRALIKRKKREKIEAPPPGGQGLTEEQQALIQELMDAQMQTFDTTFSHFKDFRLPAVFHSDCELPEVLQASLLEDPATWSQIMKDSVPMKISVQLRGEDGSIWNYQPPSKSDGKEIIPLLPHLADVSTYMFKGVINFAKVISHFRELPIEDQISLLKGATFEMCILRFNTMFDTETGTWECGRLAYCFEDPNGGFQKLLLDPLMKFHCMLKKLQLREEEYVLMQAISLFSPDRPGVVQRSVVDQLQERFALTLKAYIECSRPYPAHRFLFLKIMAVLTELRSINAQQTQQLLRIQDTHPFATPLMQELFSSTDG
Outline: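 Cell-based rPXR activation assay: rPXR cells, 2,000 per well, rested 5hr at 37 C, then exposed to compounds in DMSO for 24 hr at 37 C. Luciferase activity read by One-Glo luminescence after 30 min at room temperature.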
On the % scale 0 is the no-effect control and ±100 the full control effect.

CNCCc1ccccn1
inactive: outcome [1] | outcome [2] | Potency [3] | Potency [4] | Potency [5] | Potency [6] | Potency [7] | Potency [8]

Nc1ccc(C(=O)NCC(=O)O)cc1
inactive: outcome [1] | outcome [2] | Potency [4] | Potency [5] | Potency [6] | Potency [7] | Potency [8]

O=S(=O)(O)c1cc(I)c(O)c2ncccc12
inactive: outcome [1] | outcome [2] | Potency [3] | Potency [4] | Potency [6] | Potency [7] | Potency [8]

C[C@@H]1NC(=O)[C@@H](N)CNC(=O)[C@H](C2CCNC(N)=N2)NC(=O)/C(=C/NC(N)=O)NC(=O)[C@H](CNC(=O)C[C@@H](N)CCCN)NC1=O (some centres undefined)
inactive: outcome [1] | outcome [2] | activity change, negative = inhibition [3] -6.52% [at 0.435 µM] | activity change, negative = inhibition [5] 3.32% [at 0.435 µM] | activity change, negative = inhibition [7] 0.491% [at 0.29 µM] | activity change, negative = inhibition [8] 1.92% [at 0.435 µM]

NS(=O)(=O)c1cc2c(cc1C(F)(F)F)NCNS2(=O)=O
inactive: outcome [1] | outcome [2] | Potency [3] | Potency [5] | Potency [6] | Potency [7]

CCN1CCN(C(=O)N[C@@H](C(=O)N[C@@H]2C(=O)N3C(C(=O)O)=C(CSc4nnnn4C)CS[C@H]23)c2ccc(O)cc2)C(=O)C1=O
inactive: outcome [1] | outcome [2] | Potency [3] | Potency [4] | Potency [5] | Potency [6] | Potency [7] | Potency [8]

Cc1ccc(S(=O)(=O)NC(=O)NN2CC3CCCC3C2)cc1 (centres undefined)
inactive: outcome [1] | outcome [2] | Potency [3] | Potency [4] | Potency [5] | Potency [6] | Potency [7] | Potency [8]

COc1cc(NS(=O)(=O)c2ccc(N)cc2)ncn1
inactive: max activation [9] -2.45% | Potency [3] | Potency [4] | Potency [7] | Potency [8]

O=C(OOC(=O)c1ccccc1)c1ccccc1
inactive: outcome [1] | outcome [2] | Potency [3] | Potency [5] | Potency [6] | Potency [7] | Potency [8]

CN1CCN(C(=O)C2CCCCC2)CC1
inactive: outcome [1] | outcome [2] | Potency [3] | Potency [5] | Potency [6] | Potency [7] | Potency [8]

C[n+]1ccccc1/C=N/O
inactive: outcome [1] | outcome [2] | Potency [3] | Potency [4] | Potency [5] | Potency [7] | Potency [8]

CN1C(CCl)Nc2cc(Cl)c(S(N)(=O)=O)cc2S1(=O)=O (centres undefined)
inactive: outcome [1] | outcome [2] | Potency [3] | Potency [4] | Potency [5] | Potency [6] | Potency [7]

COC(=O)N/N=C/c1c[n+]([O-])c2ccccc2[n+]1[O-]
inactive: outcome [1] | outcome [2] | Potency [4] | Potency [5] | Potency [7] | Potency [8]

CCOC(=O)COc1ccc2c(C)c(CCN(CC)CC)c(=O)oc2c1Cl
inactive: max activation [9] 4.23% | outcome [1] | outcome [2] | Potency [5] | Potency [8]

CCCCC(CC)CCC(CC(C)C)OS(=O)(=O)O (centres undefined)
active: Potency [5] 31.7 µM
inactive: outcome [1] | outcome [2] | Potency [3] | Potency [7] | Potency [8]

C[C@]12C=CC(=O)C=C1[C@@H](F)C[C@@H]1[C@@H]2[C@@H](O)C[C@@]2(C)[C@H]1CC[C@]2(O)C(=O)CO
inactive: outcome [1] | outcome [2] | Potency [3] | Potency [4] | Potency [5] | Potency [6] | Potency [7]

CC(C)OC(=O)C(C(=O)OC(C)C)=C1SC=CS1
active: Potency [4] 34.7 µM
inactive: max activation [9] 6.37% | outcome [1] | outcome [2] | Potency [3] | Potency [7] | Potency [8]

CC(=O)OCC(=O)[C@@]1(O)CC[C@H]2[C@@H]3CCC4=CC(=O)C=C[C@]4(C)[C@H]3[C@@H](O)C[C@@]21C
inactive: outcome [1] | outcome [2] | Potency [3] | Potency [4] | Potency [5] | Potency [6] | Potency [7]

O=C(O)P(=O)(O)O
inactive: outcome [1] | outcome [2] | Potency [3] | Potency [4] | Potency [5] | Potency [7] | Potency [8]

CC(=O)Nc1ccc(OCCOCCOc2ccc(NC(C)=O)cc2)cc1
inactive: outcome [1] | outcome [2] | Potency [6] | Potency [7] | Potency [8]
active: Potency [4] 17.4 µM | Potency [5] 5.49 µM

CC[C@@]1(c2ccccc2)NC(=O)N(C)C1=O
inactive: outcome [1] | outcome [2] | Potency [3] | Potency [5] | Potency [7] | Potency [8]

C[C@@H](CN1CC(=O)NC(=O)C1)N1CC(=O)NC(=O)C1
inactive: outcome [1] | outcome [2] | Potency [3] | Potency [4] | Potency [5] | Potency [6] | Potency [7] | Potency [8]

N=C(N)N1CCc2ccccc2C1
inactive: outcome [1] | outcome [2] | activity change, negative = inhibition [3] -15.2% [at 10.5 µM] | activity change, negative = inhibition [4] 22.1% [at 10.5 µM] | activity change, negative = inhibition [5] 6.48% [at 10.5 µM] | activity change, negative = inhibition [6] 0.421% [at 10.5 µM] | activity change, negative = inhibition [7] -6.17% [at 6.97 µM]

COc1cc(OC)cc(OC)c1
inactive: outcome [1] | outcome [2] | Potency [3] | Potency [4] | Potency [5] | Potency [7] | Potency [8]
active: Potency [6] 17.4 µM

CC(C)(Sc1cc(C(C)(C)C)c(O)c(C(C)(C)C)c1)Sc1cc(C(C)(C)C)c(O)c(C(C)(C)C)c1
inactive: max activation [9] -1.55% | Potency [7]

CC(C)CC(=O)N[C@H](C(=O)N[C@H](C(=O)N[C@@H](CC(C)C)[C@@H](O)CC(=O)N[C@@H](C)C(=O)N[C@@H](CC(C)C)[C@@H](O)CC(=O)O)C(C)C)C(C)C (Isovaleryl-VV[Sta]A[Sta]-OH)
inactive: outcome [1] | outcome [2] | Potency [3] | Potency [4] | Potency [5] | Potency [7] | Potency [8]

C[C@@H]1CC[C@@]2(OC1)O[C@H]1C[C@H]3[C@@H]4CC[C@H]5C[C@@H](O)CC[C@]5(C)[C@H]4CC(=O)[C@]3(C)[C@H]1[C@@H]2C
inactive: outcome [1] | outcome [2] | activity change, negative = inhibition [4] 11.3% [at 10.5 µM] | activity change, negative = inhibition [5] 3.54% [at 10.5 µM] | activity change, negative = inhibition [7] 3.03% [at 6.97 µM] | activity change, negative = inhibition [8] 29.8% [at 10.5 µM]
